# Assay results as given in PubChem BioAssay AID463205 (Broad Institute, 2010).
# The whole screen tested about 2,400 compounds, of which about 20 (0.8%) were called active. This excerpt belongs to a sample that is enriched for actives. Values without a mark were called inactive.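 How the source made its calls: active means AC50 no more than ten times the highest tested concentration, or full inhibition at every dose giving a flat fit (cut at about 30 µM in these data); inconclusive means flat fit with activity between 30% and 70%, or poor-quality invalid fit; inactive means AC50 more than ten times the top tested dose.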
# Experiment: inhibitors of ADP-Glo detection reagents, dose response, artefact control for GSK-3a inhibitor project, biochemical, luminescence, cell-free, homogeneous (AID 463205);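 further: kinase-free counter-screen against the ADP-Glo detection reagents only; potency is for inhibitors that reduce the luminescence signal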
# Conditions: 5 uM ADP
row,Structure (SMILES),AC50
1,CC(=O)c1sc(NC(=O)CN2C(=O)C3CCCCC3C2=O)nc1-c1ccccc1 (stereo unspecified),> 30 µM
2,CC(C)(C)c1ccc(/C=C2\Oc3cc(O)ccc3C2=O)cc1,> 30 µM
3,CCOc1ccc(Nc2nc(N(C)c3ccccc3)nc(N)c2[N+](=O)[O-])cc1,> 30 µM
4,Cc1ccc(-c2cn3cccnc3n2)cc1NC(=O)c1cccs1,> 30 µM
5,Cc1nc2ccccc2n2c(-c3ccccc3)c3c(=O)n(C)c(=O)n(C)c3c12,> 30 µM
6,CCc1c(C)c(C#N)c2nc3ccccc3n2c1NCC1CCCO1 (stereo unspecified),> 30 µM
7,COc1ccc(/C=C/c2nc(N)nc(-c3ccccc3O)n2)cc1OC,> 30 µM
8,Cc1cc(NC(=O)COC(=O)c2cc(S(=O)(=O)N3CCOCC3)ccc2N2CCCCC2)no1,> 30 µM
9,CNc1ccc(/C=C/C(=O)c2ccc3c(c2)OCCO3)cc1[N+](=O)[O-],> 30 µM
10,COc1ccc(-c2cc(C(=O)N3CCN(c4ccccc4)CC3)no2)cc1OC,> 30 µM
11,CN(C)C(=O)c1ccc(NC(=O)c2cc(-n3cnnc3)ccc2Cl)cc1,> 30 µM
12,COc1ccc(NC(=O)Nc2ccc(F)cc2F)c(C)c1,> 30 µM
13,O=C(c1ccc(Cn2cnnn2)cc1)N1CCCC(Nc2ccc(F)cc2)C1 (stereo unspecified),> 30 µM
14,Nc1nc2n(n1)C(c1ccc(F)cc1)CC(c1ccc(F)cc1)N2 (stereo unspecified),> 30 µM
15,Cc1cccc(/C(N)=N/OC(=O)c2ccc3c(c2)OCO3)c1,27.3 µM (active)
16,CCNc1nc(NCC)nc(C(=O)OCCO)n1,> 30 µM
17,O=C(Nc1cccc(O)c1)c1ccc([N+](=O)[O-])cc1Cl,> 30 µM
18,COc1ccc(CNc2ccc3cn[nH]c3c2)c(OC)c1OC,> 30 µM
19,COc1cc(/C=N/NC(=O)c2ccoc2C)ccc1O,> 30 µM
20,COc1cc(C2c3sc(=O)[nH]c3SC3C4CCC(C4)C23)ccc1O (stereo unspecified),> 30 µM
21,N#Cc1c2c(c(NCc3ccco3)n3c1nc1ccccc13)CCC2,> 30 µM
22,OCc1cn(-c2ccccc2)nn1,> 30 µM
23,CCC(C)Nc1nc(N)c([N+](=O)[O-])c(N2CCCCCC2)n1 (stereo unspecified),> 30 µM
24,CCOC(=O)CC(C#N)c1c[nH]c2ccccc12 (stereo unspecified),> 30 µM
25,Cc1nc2cc(-c3ccccc3)ccc2o1,> 30 µM
26,O=C(O)CCSc1nnc(-c2ccncc2)n1-c1ccccc1,> 30 µM
